In PubChem BioAssay AID624330 (Southern Research Specialized Biocontainment Screening …, 2012):
“And” between values parts separate entries of the source, which are not always exact repeats. Equal values may be shown once. About 2,100 (0.62%) of roughly 340,000 compounds were called active.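 Rule for the calls: active = first-screen hits whose inhibition reached a set limit at any dose in the follow-up dose series; inconclusive = inhibition above the set first-screen limit but never retested; inactive = the rest.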 Not all results are given here. Results with a measured potency or affinity are listed apart.

Molecular target: Rac GTPase-activating protein 1 (Homo sapiens) (UniProt Q9H0H5)
Sequence (Q9H0H5 whole entry, looked up): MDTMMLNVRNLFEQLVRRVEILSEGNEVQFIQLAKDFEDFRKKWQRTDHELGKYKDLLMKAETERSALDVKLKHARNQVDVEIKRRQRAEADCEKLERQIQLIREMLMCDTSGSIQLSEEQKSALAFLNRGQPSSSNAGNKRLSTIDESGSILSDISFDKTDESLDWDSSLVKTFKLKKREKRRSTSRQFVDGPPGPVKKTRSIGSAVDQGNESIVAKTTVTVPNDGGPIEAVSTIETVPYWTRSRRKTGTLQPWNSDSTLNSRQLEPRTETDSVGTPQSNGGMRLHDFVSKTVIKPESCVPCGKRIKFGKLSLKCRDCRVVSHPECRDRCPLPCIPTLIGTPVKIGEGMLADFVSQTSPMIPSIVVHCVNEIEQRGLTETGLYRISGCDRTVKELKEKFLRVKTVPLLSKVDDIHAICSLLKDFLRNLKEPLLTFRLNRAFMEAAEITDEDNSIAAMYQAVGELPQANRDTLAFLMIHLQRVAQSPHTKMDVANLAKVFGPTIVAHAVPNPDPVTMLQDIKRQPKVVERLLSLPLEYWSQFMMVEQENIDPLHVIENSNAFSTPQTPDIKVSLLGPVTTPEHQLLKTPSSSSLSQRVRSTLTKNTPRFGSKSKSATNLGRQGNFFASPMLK
Experiment: blockers of MgcRacGAP-driven Rac1 GTP hydrolysis – biochemical, ADP Hunter fluorescence, primary and confirmatory, confirmation (AID 624330);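 note: fluorescence reports GDP produced by GAP-driven GTP hydrolysis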
Conditions: MgcRacGAP-stimulated Rac1 GTP hydrolysis, at 30 µM, stronger effect = higher value, GST-tagged Rac1 F28L mutant substrate

inhibition, inactive:
O=C(NCc1ccco1)c1ccccc1 4.89%
O=C(NCc1ccco1)c1cc2sccc2n1Cc1ccccc1 12.8%
O=C(NCC1CCCO1)c1ccccc1 (stereo not drawn) -0.11%
O=C(Cn1c(C(=O)NCCCN2CCOCC2)cc2sccc21)c1ccccc1 29.1%
CN1CCc2c(n(CC(O)CNCc3ccccc3)c3ccccc23)C1=O (stereo not drawn) 8.39%
COc1cc(C(F)(F)F)c(C(=O)N(C)Cc2ccc(Cl)c(Cl)c2)cn1 5.07%
O=C(CN1C(=O)c2ccccc2S1(=O)=O)Nc1ccc(S(=O)(=O)N2CCCC2)cc1 -4.76%
O=S(=O)(c1ccc(Cl)cc1)N1CCCCCC1 4.19%
CN1CCN(S(=O)(=O)c2ccc(Cl)cc2)CC1 4.29% and 1.92%
Cc1ccc(S(=O)(=O)NCCc2ccccc2)cc1 8.77%
Cc1ccc(S(=O)(=O)N2CCC(C(=O)N3CCCC(C(F)(F)F)C3)CC2)cc1C (stereo not drawn) 5.5%
CCOC(=O)C1=C(C)N(C)C(=O)NC1c1cc2c(cc1[N+](=O)[O-])OCO2 (stereo not drawn) 11.2%
CCOC(=O)C1=C(C)NC(=O)CC1c1cc2c(cc1Br)OCO2 (stereo not drawn) 14.8%
COc1ccc(CC(Cc2ccc(OC)c(OC)c2)NC=O)cc1OC 8.2%
O=C(Nc1ccccc1C(=O)Nc1ccccc1)c1ccco1 3.51%
CCOc1ccc(N2C(=O)C3C(c4ccccc4F)NN(C(=O)c4ccc(C)cc4)C3C2=O)cc1 (stereo not drawn) -3.94%
CC(=O)C1C(c2ccc([N+](=O)[O-])cc2)c2c(noc2C)CC1(C)O (stereo not drawn) -3.68%
CC(C)(C)OC(=O)n1cc(/C=N/NC(=O)c2ccco2)c2ccccc21 6.56%
O=C(O)CCCN1C(=O)/C(=C/c2ccc(-c3nc4ccccc4s3)o2)SC1=S 11.9%
O=C(O)CCCN1C(=O)/C(=C\c2ccc(-c3nc4ccccc4s3)o2)SC1=S 10.4%
COc1ccc(NC(=O)CNC(c2ccccc2)c2ccccc2)cc1Cl 5.6%
Cc1cccc(NC(=O)Cn2c(=O)oc3cc(S(=O)(=O)N4CCCC4)ccc32)n1 9.63%
CN(C)S(=O)(=O)Oc1ccc(Cl)cc1C(=O)Nc1ccc(F)cc1F 0.65%
Cc1ccc(F)cc1N=Cc1c(O)c2ccccc2oc1=O 7.61%
Cc1ccc(N=Cc2c(O)c3ccccc3oc2=O)c(C)c1 5.4%
COc1ccccc1NC(=O)C(=O)N1N=C(C(C)C)CC1(O)C(F)(F)F (stereo not drawn) -2.51%
O=C(NCc1cccc(C(F)(F)F)c1)C1CC(c2ccc(C(F)(F)F)cc2)=NO1 (stereo not drawn) 7.21%
Cc1ccc(Nc2cc(C)nc3ncnn23)c(C)c1 7.05%
Cc1ccc(C)c(N2CCN(CCCc3ccccc3)CC2)c1 -8.46%
O=C1C(Cl)=C(NCCCO)C(=O)c2ccccc21 7.29%
Cc1ccc(NC2=C(Cl)C(=O)c3ccccc3C2=O)cc1 5.85%
CCc1ccc(S(=O)(=O)/N=C2\C=C(Nc3ccc(O)cc3)C(=O)c3ccccc32)cc1 10.1%
O=C1C(Nc2ccccc2)=C/C(=N/S(=O)(=O)c2cccs2)c2ccccc21 13.2%
Cc1ccc(NC2=C/C(=N/S(=O)(=O)c3cccs3)c3ccccc3C2=O)cc1 12.6%
O=C(O)c1ccc(NC2=C/C(=N/S(=O)(=O)c3ccccc3)c3ccccc3C2=O)cc1 11.5%
CCN(CC)c1ccc(NC2=C(Cl)C(=O)c3ccccc3C2=O)cc1 28.6%
CCNC1=C(Cl)C(=O)c2ccccc2C1=O 9.6%
CC(C)CN1CCC(=O)N([C@H](COc2ccccc2)c2ccccc2)CC1 12.8%
O=C(CN1C2CCCC1CC(NC(=O)c1ccco1)C2)Nc1ccccc1 (stereo not drawn) 9.34%
CN(CC(=O)Nc1cccc(F)c1)CC(=O)N(C)c1c(N)n(Cc2ccccc2)c(=O)[nH]c1=O 7.85%
CC(C)c1ccc(NC(=O)COC(=O)c2c[nH]c(=O)[nH]c2=O)cc1 6.27%
Cc1ccc(C(=O)Nc2ncccc2O)cc1S(=O)(=O)N1CCCCC1 -2.55%
Cc1csc(=O)n1CC(=O)OCC(=O)NCc1ccc(Cl)cc1Cl 8.92%
O=C(Nc1ccc(Cl)cc1)C(c1ccccc1)N1CCOCC1 (stereo not drawn) 1.96%
COC1=C(Nc2ccc(C)cc2)C(=O)c2ccccc2C1=O 6.66%
COC1=C(Nc2ccccc2)C(=O)c2ccccc2C1=O 11.3%
Nc1nc(COc2ccc(Cl)cc2)cs1 5.42%
O=C(Nc1ccc2c(c1)OCCO2)C1CC(O)CN1C(=O)Nc1ccccc1 (stereo not drawn) 5.39%
Cc1cc(C(=O)NNC(=O)/C=C/c2ccccc2Cl)c(C)o1 6.81%
Cc1cc(C(=O)NNC(=O)/C=C/c2ccc(F)cc2)c(C)o1 0.14%
COc1cccc(-c2cc(C(=O)Nc3cccnc3)no2)c1 3.22%
Cc1c(Cl)cccc1NC(=S)NCc1cccs1 5.46%
COCC(=O)NC1CCN(S(=O)(=O)c2ccc(C(=O)O)cc2)CC1 3.4%
COc1cc2cnc(-c3ccccc3)c(C(=O)c3ccc(F)cc3)c2cc1OC 6.22%
Cc1cc(C)n2nc(N)c(N=Nc3ccccc3)c2n1 13.3%
Nc1nn2c(-c3ccccc3)cc(=O)[nH]c2c1N=Nc1ccc(Br)cc1 4.26%
Cc1cc(C)n2nc(N)c(N=Nc3ccc(Cl)cc3)c2n1 8.06%
Cc1ccc(N=Nc2c(N)nn3c(C)cc(C)nc23)cc1 7.06%
COc1ccc(C(=O)NNC(=O)CSc2ccccc2)cc1 0.63%
Cc1ccc(N(CC(=O)N2CCN(C3CCCCC3)CC2)S(=O)(=O)c2cccnc2)cc1 -4.65%
N#CC(C#N)=C1C(=O)N(CCN2CCCCC2)c2ccccc21 -11.4%
O=C(CSc1nc(NS(=O)(=O)c2ccccc2)cc(=O)[nH]1)Nc1ccc(Cl)cc1 -0.7%
NS(=O)(=O)c1ccc(CCNC(=O)CN2CCC(Cc3ccccc3)CC2)cc1 6.03%
NS(=O)(=O)c1ccc(NC(=S)N2CCC(Cc3ccccc3)CC2)cc1 18.2%
Cc1ccc(OCC(=O)NNC(=O)C2CC(=O)N(c3ccc4c(c3)OCCO4)C2)cc1 (stereo not drawn) 6.61%
O=C(CCc1nnc(CCCCc2ccccc2)o1)NCc1cc(F)ccc1F 9.91%
Cn1c(CCC(=O)OCC(=O)Nc2ccc(Oc3ccccc3)cc2)nc(=O)c2ccccc21 2.65%
CC(C)Cc1n[nH]c(=O)[nH]1 4.75%
O=C1NC(=O)/C(=C/c2cccc(O)c2)N1 5.03%
COc1cc(/C=C2\SC(=N)N(c3ccc(F)cc3)C2=O)ccc1O 20.9%
COc1ccc(C=C2NC(=O)NC2=O)cc1O 10.9%
CCN(CC)c1ccc(/C=C2\NC(=O)NC2=O)cc1 30.9%
COc1ccc(C=C2SC(=O)NC2=O)cc1OC 6.99%
O=C1NC(=O)C(=Cc2ccccc2)N1 -1.98%
CC1(C)CC(=O)C(C=NCCN2CCN(C(=O)c3ccc(F)cc3)CC2)=C(O)C1 0.28%
COc1ccccc1CN1CC(C(=O)NCc2nccn2C)CCC1=O (stereo not drawn) 10.1%
COC(=O)[C@@]12CCCN1[C@H](c1ccc(-c3ccccc3)cc1)[C@H]1C(=O)N(C)C(=O)[C@H]12 8.21%
COc1ccc(CCNC(=O)Cn2ccc3c(OC)cccc3c2=O)cc1OC 8.24%
CCOC(=O)C1=C(COC(=O)/C=C/c2cccc(Br)c2)NC(=O)NC1C (stereo not drawn) 2.35%
Cc1cccc(C)c1-n1nnnc1C1(Nc2ccccc2)CCCCC1 8.6%
CN(C(=O)c1ccc(NC(=O)Cc2cccc(NC(=O)C3CCCN(C(=O)C4CCCC4)C3)c2)cc1)C1CCCC1 (stereo not drawn) 8.78%
Cc1ccc(C(=O)N2CCCC(Nc3ccc(C(C)C)cc3)C2)cn1 (stereo not drawn) 7.62%
COc1ccc(C(=O)N2CCCC(Nc3ccc(C(C)C)cc3)C2)c(OC)n1 (stereo not drawn) 2.96%
CC(=O)c1ccc(C(=O)N2CCCC(Nc3ccccc3)C2)s1 (stereo not drawn) 7.53%
COc1ccc(OCC(=O)N2CCCC(Nc3ccc(C)c(C)c3)C2)cc1 (stereo not drawn) 14.3%
CC(=O)c1ccc(OCC(=O)N2CCCC(Nc3ccc(C)c(C)c3)C2)cc1 (stereo not drawn) 14.3%
CC(=O)c1ccc(C(=O)N2CCCC(Nc3ccc(C(C)C)cc3)C2)s1 (stereo not drawn) -45.7%
COc1ccc(NC2CCCN(C(=O)c3cccnc3)C2)cc1 (stereo not drawn) 26.2%
COc1cc(OC)cc(C(=O)NCC2CCCN(C(=O)c3csc(C(C)C)n3)C2)c1 (stereo not drawn) 8.24%
CC(C)(C)c1ccc(C(=O)NCCCN2CCN(CCCNC(=O)c3ccc(C(C)(C)C)cc3)CC2)cc1 0.51%
COC(=O)C1=C(O)C(C(=O)OC)C(c2ccc(C)cc2)C(C#N)(C#N)C1c1ccc(C)cc1 (stereo not drawn) 6.45%
COc1ccc(/C=C/C(=O)Nc2cc(C(F)(F)F)ccc2Cl)cc1 0.39%
CCOC(=O)C1=C(C)NC(C)=C(C(=O)OCC)C1c1cccc([N+](=O)[O-])c1 10.8%
